Assay [1] has as its target Cytochrome P450 3A4 (Homo sapiens) (UniProt P08684). Put plainly: qHTS Assay for Activators of Cytochrome P450 3A4 (AID 885). Further: nearly all actives have a fitted effect of over 65% in size. The note with it: recombinant CYP3A4, Luciferin-PPXE luminescence, 60 min; series mostly up to 57.1 µM. In a few lines: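 Using 20nM recombinant human CYP3A4 in potassium phosphate (200mM), substrate Luciferin-PPXE at 25uM, luminescent luciferin detection followed a 60-min RT NADPH reaction; data scaled to 57 uM ketoconazole.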
A general note: In qHTS, concentration-response curves come from the screen itself.

For assay [2], the target named is Cytochrome P450 2D6 (Homo sapiens) (UniProt P10635). Put plainly: qHTS Assay for Inhibitors and Substrates of Cytochrome P450 2D6 (AID 891). Further: nearly all actives have a fitted effect of over 60% in size. Further: potency means the concentration at half of the fitted maximal effect. The note with it: recombinant CYP2D6, luciferin-ME EGE luminescence; series mostly up to 11.4 µM. In a few lines: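 Luminescent read-out of luciferin formed by 5 nM human CYP2D6 demethylating 30 uM Luciferin-ME EGE (Km level) over 60 min at room temperature after NADPH regeneration addition. Data normalized to full inhibition by 1.43 uM quinidine.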

The target in assay [3] is Cytochrome P450 2C19 (Homo sapiens) (UniProt P33261). The assay can be described thus: qHTS Assay for Inhibitors and Substrates of Cytochrome P450 2C19 (AID 899). Further: nearly all actives have a fitted effect of over 60% in size. Further: potency means the concentration at half of the fitted maximal effect. The note with it: recombinant CYP2C19, luciferin-H EGE luminescence; series mostly up to 11.4 µM. In a few lines:
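NADPH-dependent conversion of Luciferin-H EGE (10uM, at KM) by 5nM enzyme in 50mM KPO4, 60 min at 37C following 10 min compound preincubation. Stopped with luciferin detection buffer; luminescence read after 20 min.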

The structures appear in SMILES notation. Several values for one entry are separate records, joined by “and”; a condition that tells them apart may be missing. Equal entries are not always repeated. Values without a mark were called inactive. Results filed as inconclusive are left out. Activity calls are given as the source filed them. The call rests on the fitted dose curve; in most records, active means well fitted curve in the direction sought with a large enough effect; inconclusive means small, poorly fitted or top-dose-only effect, or another doubt; inactive means no such curve, though single readings can be large; an effect the other way counts as inactive or inconclusive.

20 molecules from PubChem BioAssay (NCATS) can be followed below.

Chain of Cytochrome P450 2C19 (Homo sapiens) (P33261 whole entry, looked up): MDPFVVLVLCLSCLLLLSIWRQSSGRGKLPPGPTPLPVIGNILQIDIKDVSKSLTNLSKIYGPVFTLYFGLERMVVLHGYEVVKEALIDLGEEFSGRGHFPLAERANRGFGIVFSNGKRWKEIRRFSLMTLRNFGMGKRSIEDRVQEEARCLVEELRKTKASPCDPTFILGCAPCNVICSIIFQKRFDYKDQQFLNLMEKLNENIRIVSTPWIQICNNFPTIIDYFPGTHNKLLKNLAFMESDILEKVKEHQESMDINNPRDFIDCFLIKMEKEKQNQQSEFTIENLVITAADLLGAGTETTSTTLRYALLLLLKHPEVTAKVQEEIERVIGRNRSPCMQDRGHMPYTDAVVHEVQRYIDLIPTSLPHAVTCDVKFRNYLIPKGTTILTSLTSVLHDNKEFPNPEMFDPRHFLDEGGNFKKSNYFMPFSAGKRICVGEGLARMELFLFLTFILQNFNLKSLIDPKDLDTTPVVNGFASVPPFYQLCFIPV
Chain of Cytochrome P450 2D6 (Homo sapiens) (P10635 whole entry, looked up): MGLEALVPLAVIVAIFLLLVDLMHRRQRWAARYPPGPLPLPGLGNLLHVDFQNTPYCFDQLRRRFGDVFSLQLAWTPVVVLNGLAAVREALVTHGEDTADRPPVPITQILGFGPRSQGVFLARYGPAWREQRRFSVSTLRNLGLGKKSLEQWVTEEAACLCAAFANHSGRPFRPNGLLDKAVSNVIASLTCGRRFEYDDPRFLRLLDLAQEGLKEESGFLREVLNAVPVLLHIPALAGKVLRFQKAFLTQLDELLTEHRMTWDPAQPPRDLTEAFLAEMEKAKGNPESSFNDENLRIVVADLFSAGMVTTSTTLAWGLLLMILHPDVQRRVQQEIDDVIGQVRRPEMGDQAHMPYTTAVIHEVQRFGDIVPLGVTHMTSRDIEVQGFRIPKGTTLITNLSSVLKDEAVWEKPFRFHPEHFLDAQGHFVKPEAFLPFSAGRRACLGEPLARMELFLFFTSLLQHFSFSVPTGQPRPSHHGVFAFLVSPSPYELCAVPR
Chain of Cytochrome P450 3A4 (Homo sapiens) (P08684 whole entry, looked up): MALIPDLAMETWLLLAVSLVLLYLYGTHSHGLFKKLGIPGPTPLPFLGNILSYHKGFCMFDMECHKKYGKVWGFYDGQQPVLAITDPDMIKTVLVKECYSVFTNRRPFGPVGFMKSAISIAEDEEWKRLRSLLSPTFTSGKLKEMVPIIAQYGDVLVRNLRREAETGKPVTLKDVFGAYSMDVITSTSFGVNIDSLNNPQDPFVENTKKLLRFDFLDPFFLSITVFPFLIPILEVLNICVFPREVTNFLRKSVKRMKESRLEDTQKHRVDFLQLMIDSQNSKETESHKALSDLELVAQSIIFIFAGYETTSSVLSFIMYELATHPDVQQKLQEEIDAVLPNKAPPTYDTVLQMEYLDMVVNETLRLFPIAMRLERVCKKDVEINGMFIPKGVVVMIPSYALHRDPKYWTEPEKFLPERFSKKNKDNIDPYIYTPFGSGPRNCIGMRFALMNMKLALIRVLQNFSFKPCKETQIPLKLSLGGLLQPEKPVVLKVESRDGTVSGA

As for `CN1C[C@@H]2C(c3ccccc3)C3(c4ccc(C#N)cc4)CC2(C3)[C@H]1c1ccccc1` (some centres not stated), the Potency result in assay [1] is “inactive”.
`CC1CCC2C(=O)N3C(CCC(C)[C@H]3c3ccccc3Br)C(=O)N2C1c1ccccc1Br` (some centres not stated): the activity change, positive = activation in assay [1] was -55.3% [at 11.4 µM]. Also, the Potency in assay [2] was 3.16 µM (active). The Potency result in assay [3] is “inactive”.
Regarding `CC(=O)OC[C@@H]1O[C@H](C/C=N\O[C@@H](C)CN2CCCCc3nc(C)c(C)cc32)C=C[C@@H]1OC(C)=O`, the activity change, positive = activation in assay [1] was -57.2% [at 11.4 µM]. In assay [2], the Potency is 3.16 µM (active).
Turning to `COc1cccc([C@@H]2Oc3ccc(Br)cc3C(=O)[C@H]2O)c1`, in assay [1], the activity change, positive = activation is -74.4% [at 11.4 µM]. Moreover, the Potency in assay [2] and in assay [3] was 3.16 µM (active) in each case.
As for `CC(=O)OC[C@H]1O[C@@H](O/N=C(\C)CCN2CCCCc3nc(C)c(C)cc32)[C@H](OC(C)=O)[C@@H](OC(C)=O)[C@H]1OC(C)=O`, in assay [1], the activity change, positive = activation was -53.9% [at 11.4 µM]. For the same molecule, the Potency in assay [2] is 3.98 µM (active).
Turning to `COc1ccc(OC2C=CC(c3ccccc3)OC2CO)c(C(C)=O)c1` (configuration not stated), the activity change, positive = activation in assay [1] was -57.7% [at 11.4 µM]. For the same molecule, the Potency entry in assay [2] and in assay [3] was “inactive” each time.
Take `COC(=O)NC(/C(C(=O)OC)=C(\C)NCc1ccccc1)c1ccc2ccccc2c1` (configuration not stated): the activity change, positive = activation in assay [1] is -55.9% [at 11.4 µM]. Moreover, the Potency in assay [2] is 2 µM (active); in assay [3] it was 0.0631 µM (active).
`CC(=O)OC[C@H]1O[C@@H](O/N=C(\C)CCN2CCc3nc(-c4ccccc4)c(-c4ccccc4)cc3C2)[C@H](OC(C)=O)[C@@H](OC(C)=O)[C@H]1OC(C)=O`: the activity change, positive = activation in assay [1] is -41.6% [at 11.4 µM]. The Potency in assay [2] is 3.16 µM (active).
For `C[C@@H](c1ccccc1)N1C(=O)[C@H]2[C@H]3[C@H](O)[C@H](O)C/C(=N/OCc4ccccc4)[C@@H]3CC[C@@H]2C1=O`, the activity change, positive = activation in assay [1] was -50% [at 11.4 µM]. Also, in assay [2], the Potency entry was “inactive”.
Turning to `CC1CCC2C(=O)N3C(CCC(C)C3c3ccccc3Br)C(=O)N2C1c1ccc(C#CCN(C)C)cc1` (configuration not stated), in assay [1], the activity change, positive = activation is -38.2% [at 11.4 µM]. For the same molecule, the Potency result in assay [2] and in assay [3] was “inactive” in each case.
As to `CCCCCCCC#Cc1ccccc1C(NC(=O)OC)C(C(=O)OC)C(=O)OC` (configuration not stated), in assay [1], the activity change, positive = activation is -56.4% [at 11.4 µM]. Further, in assay [2], the Potency result was “inactive”. Moreover, the Potency in assay [3] is 2.51 µM (active).
In the case of `CCCCCCC#CC1C=CC(Oc2ccc(C=O)cc2)C(CO)O1` (configuration not stated), the activity change, positive = activation in assay [1] is -35.2% [at 11.4 µM]. The Potency result in assay [2] was “inactive”. Further, the Potency in assay [3] is 3.98 µM (active).
Take `O=C(NCCC[N+]1=CC=N[C@H]1c1ccccc1)N1CCCc2nc(-c3ccc(Br)cc3)ccc21`: in assay [1], the activity change, positive = activation is -35.8% [at 11.4 µM]. The Potency in assay [2] is 0.0794 µM (active).
Consider `CCc1cc2c(nc1CC)CCN(CC/C(C)=N/O[C@@H](C)CN1CCCc3nc(C)c(C)cc31)C2`, for which the activity change, positive = activation in assay [1] was -50.2% [at 11.4 µM]. Further, the Potency in assay [2] is 3.98 µM (active).
Regarding `CC1CCC2C(=O)N3C(CCC(C)[C@H]3c3cccc(N4CCCC4=O)c3)C(=O)N2C1c1cccc(N2CCCC2=O)c1` (some centres not stated), the activity change, positive = activation in assay [1] is -53.3% [at 11.4 µM]. Also, the Potency entry in assay [2] and in assay [3] was “inactive” in each case.
For `CO/N=C(\C)CCN1CCCCc2nc(C)c(C)cc21`, in assay [1], the activity change, positive = activation was -38.2% [at 11.4 µM]. Moreover, the Potency in assay [2] was 3.98 µM (active).
For the molecule `CC(C)=NO[C@@H](C)CN1CCCCc2nc(C)c(C)cc21`, in assay [1], the activity change, positive = activation is -46.4% [at 11.4 µM]. For the same molecule, the Potency in assay [2] is 2.51 µM (active).
Turning to `CC(C)[C@@H](OCc1ccccc1)[C@H](C)/C=N\O[C@@H](C)c1cn([C@H](CO)Cc2ccccc2)nn1`, the activity change, positive = activation in assay [1] is -36% [at 11.4 µM] and -44.1% [at 11.4 µM].
`C/C=C/OC(=O)NC(c1ccccc1)[C@]1(C(C)=O)CCCC1=O` (some centres not stated): the activity change, positive = activation in assay [1] was -53.9% [at 11.4 µM]. Moreover, in assay [2], the Potency result is “inactive”. Moreover, the Potency in assay [3] is 0.199 µM (active).
Take `COC(=O)C/C=C\[C@@H](C)[C@@H](/C=N\OC[C@@H](O)[C@H]1O[C@H]2OC(C)(C)O[C@H]2[C@@H]1O)OC`: the activity change, positive = activation in assay [1] was -43.3% [at 11.4 µM]. Besides, the Potency entry in assay [2] is “inactive”.
